Test results taken from PubChem BioAssay (NCI).
The panel holds about 79,000 compounds, 15% with a hit somewhere; the sample as a whole holds those more often. A number with no mark means an inactive call. Activity calls are given as the source filed them. Cut-off read from the data, not from the text of the source: active = growth inhibition above about 70%; inactive = the rest.

assay: NCI Yeast Anticancer Drug Screen. Data for the sgs1 mgt1 strain (AID 161);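 note: 0% = growth of cultures given vehicle only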; details: S. cerevisiae sgs1 mgt1 strain, at 50.0 µM, stronger effect = higher value
Experimental: Growth inhibition of yeast strains with defined genetic alterations is measured as a screen for potential anti-cancer activity. Selected strains with alterations in DNA damage repair or cell cycle control were exposed to compounds and growth inhibition was measured relative to vehicle treated controls. The strain used in this assay is sgs1 mgt1

For `CCOC(=O)C[P+](c1ccc(OC)cc1)(c1ccc(OC)cc1)c1ccc(OC)cc1`, the growth inhibition was 92.5% (active).
With `O=C1c2ccccc2C2(Br)C(=O)c3ccccc3C12Br` (stereo not given) the growth inhibition was 98.8% (active).
For `CCCCCCOc1ccc(OCCCC[N+]2(CC)CCCCC2)cc1`, the growth inhibition was 73.7% (active).
In the case of `CC1(C)C=C(C(Br)c2ccc(Cl)cc2)C(=O)c2ccccc21` (stereo not given), the growth inhibition was 98.2% (active).

Point of comparison: `NCCC(=O)NCCSSCCNC(=O)CCN`, growth inhibition 6.25%. Against it:
- CCOC(=O)C(CCC(=O)OC)C(=O)OCC — lower, -32.5%
- CCOC(=O)C1CN(C)C(=O)C1=O (stereo not given) — higher, 16.6%
- CC1(C)COC2(CC(C)(C)OC2(C)C)OC1 — lower, -6%
- COc1cccc(C(C#N)c2cnc3ccccc3n2)c1 (stereo not given) — higher, 10.1%
- COc1cc(NS(C)(=O)=O)ccc1Nc1c2ccccc2nc2c1[nH]c1ccc(NC3OC(CO)C(O)C(O)C3O)cc12 (stereo not given) — lower, 3.35%
- c1ccc(-c2nc3c(N4CCOCC4)ncnc3o2)cc1 — higher, 7.95%
- NC(=S)N1CCCC1 — lower, 3.05%
- Cc1cc(CC(=S)[S-])[n+](C)c(CC(=S)S)c1 — lower, -14.1%
- COc1ccc(CNc2nc3ccccc3nc2C(=O)O)cc1OC — lower, 4.4%
- CCOC(=O)CCC1(C(=O)OC)C(=O)CCCCCCCC1C(=O)OC (stereo not given) — higher, 20.3%
- NC1(C(=O)O)CCCc2ccccc21 (stereo not given) — lower, -1.1%
- Cc1cc(OC(N)=S)cc(C)c1Cl — higher, 7.6%
- O=[N+]([O-])c1cc2c(c([N+](=O)[O-])c1)Nc1cc(Cl)ccc1O2 — higher, 17.6%
- C=CCN1C(N)=C(C#N)C(C#N)(C#N)C1CCC (stereo not given) — lower, -47.9%
- COC(=O)Nc1nc2ccc(-n3c(C)nc4ccccc4c3=O)cc2[nH]1 — higher, 6.35%
- CCCCCC#CC1OC1(C)C (stereo not given) — lower, -2.8%
- CC(=O)Nc1ccc(/C=N/NC(=O)c2ccc(O)cc2)cc1 — lower, -2%
- CC(C)(C)NC(NC(C)(C)C)=C(C(Cl)=C(Cl)Cl)[N+](=O)[O-] — lower, -6.15%
- O=c1[nH]c(Nc2ccc(Cl)c(C(F)(F)F)c2)nc2nc[nH]c12 — lower, -9.5%
- CCOC(=O)C(c1ccccc1)N(CCCN(CC)CC)c1ccccc1 (stereo not given) — lower, 1.6%
- C=CCNC(=O)CN(CC(=O)OC)C1CCCCC1N(CC(=O)OC)CC(=O)OC (stereo not given) — lower, -1.8%
- C=CCn1c(NCCN(CC)CC)nc2ccc(Cl)cc2c1=O — higher, 31.8%
- COc1ccc(C2Oc3cc(OC)c(OC)cc3C2CCl)cc1OC (stereo not given) — lower, -46.8%
- CCOC(=O)c1[nH]c(-c2ccc(OC)cc2)c(C(=O)OCC)c1-c1ccccc1 — higher, 28.8%
- Cc1ccc(NC(=O)Oc2ccc(F)cc2)cc1NC(=O)Oc1ccc(F)cc1 — higher, 15.3%
- CC(=O)OCC12CCC(O1)C1C(=O)OC(=O)C12 (stereo not given) — lower, -9.2%
- N#Cc1ccc(CSC2=C(c3ccc(Cl)cc3)S/C(=C3\SC(SCc4ccc(C#N)cc4)=C(c4ccc(Cl)cc4)S3)S2)cc1 — lower, -19.9%
- O=C(Nc1cccc(O)c1)c1ccc([N+](=O)[O-])cc1 — higher, 14.4%
- COCC1C(COC)C2CCC1C2(Cc1ccccc1)Cc1ccccc1 (stereo not given) — higher, 18.1%
- O=C(COc1cccc(Cl)c1)Nc1cccc(S(=O)(=O)O)c1 (tested in a mixture with another compound) — lower, -12.8%
- CCCSc1ccc([N+](=O)[O-])cc1[N+](=O)[O-] — higher, 25.2%
- CC(C(O)C(F)(F)F)[N+](C)(C)C (stereo not given) — lower, 1.8%
- Cc1ccc(CNC(=O)NC(C)(C)C)cc1 — lower, -2.65%
- O=C1CN(c2ccc(Cl)cc2)C(=O)CN1CCN1CC(=O)N(c2ccc(Cl)cc2)CC1=O — lower, -3.25%
- CC1=NN(c2cc(Cl)c(S(=O)(=O)O)cc2Cl)C(=O)C1N=Nc1ccc(S(=O)(=O)O)cc1 (stereo not given) — lower, -8%
